Experimental data published in the OligoGym collection.
Also: reference of the scale not given here.

The sequences below were run against ACTL6A (assay: pooled miR-30 sensor sort-seq; sequence = guide strand). Settings: shRNA.
In the case of TTACACTGCCATAGAGACCTGG, the sensor-assay potency score (higher = more potent) is reported as -0.411.
AATAGCTTGGAAACTATCCCAG was tested, and the sensor-assay potency score (higher = more potent) was -0.568.
In the case of TCCTTCTTCATATTCTTGCTTG, the sensor-assay potency score (higher = more potent) is reported as -0.909.
Sequence TTGTGTTTCCTGATAACCCCTT has a sensor-assay potency score (higher = more potent) of 0.282.
TTGAAGGACATAGCCATCGTGG showed a sensor-assay potency score (higher = more potent) of -0.822.
TAGTAATAAAGTCTCCAGCAAG showed a sensor-assay potency score (higher = more potent) of -1.21.
With TTAGTATCTATGTAGTAGGTGG the sensor-assay potency score (higher = more potent) was 0.198.
TGACTGACTCCTAACATTGTGT was tested, and the sensor-assay potency score (higher = more potent) was -0.541.
TAGTATTCCACGGTGCCTCTGA showed a sensor-assay potency score (higher = more potent) of 0.0107.
With TAATTGTGCCAAGACCTCGTAA the sensor-assay potency score (higher = more potent) was -0.587.
TTGAATCTGACACTTGAAGTAC showed a sensor-assay potency score (higher = more potent) of -0.0659.
TTTGCTCTAGTATTCCACGGTG gave a sensor-assay potency score (higher = more potent) of -0.0557.
Sequence TAACCTGAGGCAACTTCTCTTT has a sensor-assay potency score (higher = more potent) of -0.605.
In the case of TTTATCGCCATCTATTTCCATT, the sensor-assay potency score (higher = more potent) is reported as -1.13.
TTACACATATAATTGTGCCAAG was tested, and the sensor-assay potency score (higher = more potent) was -1.42.
TTTTCTGAGACAGCTCTCTATT showed a sensor-assay potency score (higher = more potent) of -0.807.
TTTGCAATCAATTTCAACCGCA was tested, and the sensor-assay potency score (higher = more potent) was 0.585.
For TTGTGGTGACAACATGACTGAC, the sensor-assay potency score (higher = more potent) was -0.897.
ATAGCTTGGAAACTATCCCAGT gave a sensor-assay potency score (higher = more potent) of -0.733.
In the case of TAGTGTTCAAACATTAACTCTG, the sensor-assay potency score (higher = more potent) is reported as 0.293.
Work on TTGCTCTAGTATTCCACGGTGC yielded a sensor-assay potency score (higher = more potent) of -0.281.
With TTGACATGCATTTTGTAGGTAT the sensor-assay potency score (higher = more potent) was 0.179.

Each sequence was assayed against ACTR3B in the same assay as above. Settings: shRNA.
TACTGTTTGATCCACTTCCGGG gave a sensor-assay potency score (higher = more potent) of -0.539.
Work on TACGACATTCTTATACAGCGGG yielded a sensor-assay potency score (higher = more potent) of -0.141.
Sequence TTGATCGCATTGATACCCGTGT has a sensor-assay potency score (higher = more potent) of -0.213.
TTCATCAACAACATCTGAGATG was tested, and the sensor-assay potency score (higher = more potent) was -0.638.
With TCTATAACAAACTTCTTCTGGT the sensor-assay potency score (higher = more potent) was 0.599.
TACTTCATCAACAACATCTGAG was tested, and the sensor-assay potency score (higher = more potent) was 0.487.
With TTCTGCAAGATACTCTCTGTTT the sensor-assay potency score (higher = more potent) was -0.433.
Sequence TTACTTCATCAACAACATCTGA has a sensor-assay potency score (higher = more potent) of -0.87.
In the case of TTACATAACCTTCTGCCACTGG, the sensor-assay potency score (higher = more potent) is reported as 0.166.
For TTTAAAAACCACTTGCTCCATG, the sensor-assay potency score (higher = more potent) was -0.231.
With TATAACAAACTTCTTCTGGTTG the sensor-assay potency score (higher = more potent) was -0.5.
TTGAGCTTGGTCAACTACCTTT showed a sensor-assay potency score (higher = more potent) of -0.378.

The sequences below were run against ACYP1 in the same assay as above. Settings: shRNA.
TATTAACACACAATAGTTCTAT showed a sensor-assay potency score (higher = more potent) of 0.336.
Sequence TCTTGTTTCAAGCCATTCCTGC has a sensor-assay potency score (higher = more potent) of -0.475.
Sequence TAATATTAACACACAATAGTTC has a sensor-assay potency score (higher = more potent) of -0.41.
TCCAACTTCAAGATGACTTTTT was tested, and the sensor-assay potency score (higher = more potent) was -1.37.
TTCATTGTTGAAGTTTGCTTTG gave a sensor-assay potency score (higher = more potent) of -0.707.
ATAACTTATTGACTAATGCTAA was tested, and the sensor-assay potency score (higher = more potent) was -0.709.
